KKLEB cytotox: CF airway cell cytotoxicity counter-screen; activity change (cytotoxicity), % at 5 µM; AID 602141; 360,000 compounds, 0.36% hits; KKLEB CF airway cells viability, ATPlite luminescence, overnight; active compounds read low; cells stimulated with P. aeruginosa culture filtrate;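 active = corrected activity change at or below -50% at 5 µM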
CF NFkB inh: cystic fibrosis NF-kB activation inhibition. 360,000 compounds, 0.86% hits. KKLEB NF-kB-GFP reporter, PAF-induced, GFP fluorescence overnight. AID 588850. inhibition, % at 5 µM;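 active = at least 50% inhibition at 5 µM, scaled per plate between neutral and stimulator controls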;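 also: PAF is a Pseudomonas aeruginosa culture filtrate used as stimulus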
TROY signal inh: inhibitors of TROY-dependent NF-kB signaling; Q293 LMP1-TROYcd NF-kB luciferase reporter, 4 h; inhibition, % at 10 µM; 360,000 compounds, 0.98% hits;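 active = compounds whose plate-normalised and pattern-corrected inhibition of the luciferase reporter signal at the single screening dose is 50% or more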
HIF-2a inh: HIF-2a inhibition; inhibition, % at 18.8 µM; AID 624352; 360,000 compounds, 0.72% hits; 786-0 RCC cells HIF-2a reporter, luciferase luminescence, overnight;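 active = inhibition of the luminescence signal of 40% or more relative to plate controls, in a single-dose primary screen at 18.75 µM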
Peg3 prom inh: inhibitors of Peg3 promoter; HeLa PEG-Prom luciferase reporter, luminescence, overnight; 360,000 compounds, 1.7% hits; inhibition, % at 20 µM;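 active = inhibition of at least 50% at 20 µM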
TWEAK-Fn14 inh: TWEAK-Fn14 signaling inhibition | TWEAK-stimulated Fn14 reporter cells, luciferase luminescence, 8 h | inhibition, % at 10 µM | 360,000 compounds, 2% hits; in the data active = inhibition above about 50%
Large screens that a line does not name were inactive. The list is not random: actives were taken first. Their share in the collection is about 4%.

O=C(Cc1ccccc1)NNc1ccc2ccccc2c1	TROY signal inh 50.7
COc1cc(/C=N\NC(=O)c2ccc(C)nc2)ccc1OC(=O)c1cccc(F)c1	TWEAK-Fn14 inh 72
COc1ccc(-c2nc(-c3ccccn3)ncc2S(C)(=O)=O)cc1	none
COc1ccc(CCNC(=O)CCOc2cc(C)ccc2C)cc1OC	none
CN1CCN(CCCNC(=O)c2ccc(/C=C3\Oc4ccccc4N(Cc4ccccc4F)C3=O)cc2)CC1	Peg3 prom inh 69.2
CC1COc2ccccc2N1S(=O)(=O)c1ccc(Cl)cc1 (stereo not drawn)	none
COc1ccc(C(=O)N2CCC3(CC2)NCCc2[nH]cnc23)cc1OC	none
Cc1nn(CC(=O)N2CCCC2)c(=O)c2cc3cc(F)ccc3n12	none
O=C(Cn1cnc([N+](=O)[O-])c1)c1ccc(F)cc1	none
CCOC(=O)Cc1csc(N/N=C\c2cccc(Br)c2)n1	none
COc1cc(/C=C2/C(=O)c3cccc([N+](=O)[O-])c3C2=O)c(Br)cc1O	HIF-2a inh 96, Peg3 prom inh 110, TWEAK-Fn14 inh 57
CCC(C(=O)NCCc1ccc(S(N)(=O)=O)cc1)c1ccccc1 (stereo not drawn)	none
CCN(CC)CCNc1ccc(C)c2sc3ccc(O)cc3c(=O)c12	Peg3 prom inh 98
O=C(/C=C/c1ccccc1)NC(NC(=S)Nc1ccc(Cl)cc1)C(Cl)(Cl)Cl (stereo not drawn)	TWEAK-Fn14 inh 67
COc1cc2c3nnc(-c4ccccc4)c-3cn(Cc3ccc(F)cc3)c2cc1OC	none
O=C(OCc1cccc(Cl)c1)c1cc([N+](=O)[O-])ccc1N1CCOCC1	TROY signal inh 67
Cc1ccc(C)c(N2N=C(C(=O)Nc3ccccc3N3CCCC3)CCC2=O)c1	none
CC(=O)c1cccc2c(O)c(C3=Nc4ccccc4C3=O)[nH]c12	TROY signal inh 54
CCCCNC1=CC(=O)C(=O)c2ccccc21	none
Cc1ccc(N/C=C/C(=O)c2ccco2)c(O)c1	TWEAK-Fn14 inh 95
COc1ccc(-n2c(Cc3cccn3C)nnc2SCC(=O)Nc2ccc(C)c(Cl)c2)cc1	TWEAK-Fn14 inh 52
COc1ccc2c(-c3cc4ccc(OCc5ccc(F)cc5)cc4oc3=O)cc(=O)oc2c1	Peg3 prom inh 76
Cc1ccc(NC(=O)CSc2nc(-c3ccco3)nc3cc(=O)[nH]n23)c(Cl)c1	none
CC(=O)C(C(C)=O)c1c(Cl)c(O)c(O)c2c(C(=O)c3ccccc3)coc12	TWEAK-Fn14 inh 76
COc1ccc(-c2cc3nc(CCl)[nH]c(=O)c3s2)cc1	TWEAK-Fn14 inh 63.0
COc1ccccc1C(=O)NCCn1cc(SCC(=O)NCC2CCCO2)c2ccccc21 (stereo not drawn)	none
Cc1nn(C)cc1C(=O)Nc1ccc2c(c1)OCCO2	TWEAK-Fn14 inh 66.5
Cc1ccc(S(=O)(=O)/N=C2/C=C(Sc3ncn[nH]3)C(=O)c3ccccc32)cc1	KKLEB cytotox -58, CF NFkB inh 100, HIF-2a inh 98, Peg3 prom inh 106, TWEAK-Fn14 inh 95
O=C(N/N=C/c1ccccn1)c1sc2ccccc2c1Cl	TWEAK-Fn14 inh 86
NC(Cc1ccc(C(F)(F)F)cc1)c1csc(Nc2cc(NCc3ccco3)ncn2)n1 (stereo not drawn)	none
N#Cc1ccc(NC(=O)CSc2cn[nH]n2)cc1	TWEAK-Fn14 inh 90.4
COC(=O)C1=C[C@@H](C(=O)OC)[C@@H]2C3=C(C(=O)[C@]2(C)NC(=O)c2ccccc2)[C@H](C)n2c(=O)n(-c4ccccc4)c(=O)n2[C@@H]3C1	none
CCN(CC)S(=O)(=O)c1ccc(OC(C)C)c(NC(=O)c2c3c(nc4ccccc24)CCN(Cc2ccccc2)C3)c1	Peg3 prom inh 54.6
COC(=O)C1CCCN1C(=O)C12CC3CC(CC(C3)C1)C2 (stereo not drawn)	none
CCCCC(O)(c1ccc(OC)cc1)C(CN1CCOCC1)c1ccccc1 (stereo not drawn)	Peg3 prom inh 52.1
COC(=O)C(C(=O)OC)c1ccccc1NC(=O)OCc1ccccc1	none (no result: KKLEB cytotox, CF NFkB inh, TROY signal inh, Peg3 prom inh, TWEAK-Fn14 inh)
Cc1cc(OCC(=O)OCC(=O)c2c(N)n(C)c(=O)n(C)c2=O)ccc1Cl	TWEAK-Fn14 inh 86.1
